Laboratory results from PubChem BioAssay (Tox21).
Results filed as inconclusive are left out. Entries that show only a call come without a potency. Activity calls are given as the source filed them. Calls follow the shape of the dose curve; as a rule, active = well fitted cell-killing curve with a large enough effect in the repeat runs; inconclusive = weak or mixed curves, or effect the other way; inactive = flat fitted curve, though single readings scatter.

experiment: cAMP Responsive Elements (CRE) small molecule antagonists, cell-based qHTS assay: qHTS cell viability counter screen (AID 2060913); details: CRE-bla HEK293T viability, CellTiter-Glo luminescence, 5 h; series mostly up to 92.4 µM; also: nearly all actives have a fitted effect of over 40% in size
Procedure, shortened: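 CRE-bla HEK293T cells were seeded in assay medium with 10% dialyzed FBS, incubated 18 hrs at 37 C, then exposed to compounds plus 0.25 uM final NKH477 for 3 hrs. Viability was read by CellTiter-Glo luminescence after 30 min, in the same wells.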

Row | SMILES | Potency
1 | CC(C)=CC1C(C(=O)OC(C#N)c2cccc(Oc3ccccc3)c2)C1(C)C (stereo not given) | inactive
2 | C=CC(=O)OCC(CC)CCCC (stereo not given) | inactive
3 | NCCCNCCCN | inactive
4 | CC(C)(O)c1cnn2c(-c3ccc(F)c(-c4c(F)cccc4C#N)c3)cnc2n1 | inactive
5 | CCCCSP(=O)(SCCCC)SCCCC | inactive
6 | COC(=O)c1cncn1C(C)c1ccccc1 (stereo not given) | inactive
7 | CCn1cc[n+](C)c1 | inactive
8 | O=C1C[C@@H]2OCC=C3CN4CC[C@]56c7ccccc7N1[C@H]5[C@H]2[C@H]3C[C@H]46 | inactive
9 | C[C@H]1CCC[C@H](O)CCCCCc2cc(O)cc(O)c2C(=O)O1 | inactive
10 | CC(C)OC(=O)Nc1ccccc1 | inactive
11 | [Cl][Sn]([Cl])([Cl])[Cl] | inactive
12 | BrCBr | inactive
13 | CCN(N=O)C(N)=O | inactive
14 | CC(=O)NC1CCSC1=O (stereo not given) | inactive
15 | C[N+]1(CCF)[C@@H]2CC[C@H]1CC(OC(=O)C(O)(c1ccccc1)c1ccccc1)C2 (stereo not given in full) | inactive
16 | CNC(=O)/C=C(\C)OP(=O)(OC)OC | inactive
17 | Clc1nc(Cl)nc(Cl)n1 | inactive
18 | CCCCCCCCCCCCCCC(Br)C(=O)O (stereo not given) | inactive
19 | COP(=O)(OC)C(O)C(Cl)(Cl)Cl (stereo not given) | inactive
20 | Nc1ccc(Cc2ccc(N)c(Cl)c2)cc1Cl | inactive

Row | SMILES | Potency
21 | CCc1cccc(C)c1N(C(=O)CCl)[C@@H](C)COC | inactive
22 | Cc1cc(-c2cc(C)c(N)c(C)c2)cc(C)c1N | inactive
23 | CCCC(C)C1(CC)C(=O)N=C(S)NC1=O (stereo not given) | inactive
24 | ClC(Cl)(Cl)Br | inactive
25 | C=CCBr | inactive
26 | CC(C)[C@@H](C(=O)O[C@@H](C#N)c1cccc(Oc2ccccc2)c1)c1ccc(Cl)cc1 | inactive
27 | N#CCc1ccc(Cl)cc1 | inactive
28 | O=[N+]([O-])c1cc(C(F)(F)F)c(Cl)c([N+](=O)[O-])c1Cl | inactive
29 | O=C1c2ccccc2C(=O)N1SC(Cl)(Cl)Cl | inactive
30 | BrC(Br)C(Br)(Br)Br | inactive
31 | ClC(Cl)Br | inactive
32 | COc1nc(C)nc(NC(=O)NS(=O)(=O)c2ccccc2Cl)n1 | inactive
33 | CCNc1nc(NC(C)(C)C)nc(SC)n1 | inactive
34 | O=c1n(Cl)c(=O)n(Cl)c(=O)n1Cl | inactive
35 | CCC[N+]1(C)CCCCC1 | inactive
36 | CC(C)(c1ccccc1)c1cc(-n2nc3ccccc3n2)c(O)c(C(C)(C)c2ccccc2)c1 | inactive
37 | Clc1ccc(Oc2ccccc2)cc1 | inactive
38 | CC(Cl)C(=O)O (stereo not given) | inactive
39 | O=NN1CCNCC1 | inactive
40 | CCOP(=S)(OCC)Oc1ccc([N+](=O)[O-])cc1 | inactive
